“And” between values parts separate entries of the source, which are not always exact repeats. Identical values can stand only once. The source made the active and inactive calls.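 Rule for the calls, unless noted: active = inhibition at or above 50% relative to wild type and mutant plate controls; inactive = inhibition below 50%.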
Legend:
[1] = inhibitors of mutant huntingtin aggregation, primary screen, imaging, exon1htt(103Q)mCFP cells, high-content imaging (AID 483;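 active = visual image review flags a hit and inhibition of aggregation exceeds 20%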;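 note: compound exposure lasted 3 days before fixation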;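 for nuclei count: percent of the per-plate median nuclei count of sample wells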); details: exon1htt(103Q)mCFP cell line, aggregate imaging, at 2 µM; inhibition of aggregation: stronger effect = higher value; nuclei count: measured here: cell count, toxicity
[2] = inhibitors of E-selectin induction by TNFa, primary screen, imaging, HUVEC, immunofluorescence, MLSMR starter and 10KST1 sets (AID 487;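 active = visually confirmed hit in the image check and inhibition above 20%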;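 for inhibition: signal is fraction of cell area covered by stained E-selectin grains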;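 for nuclei count: 100% = median nuclei count of all wells on the same plate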); details: HUVEC TNFalpha-induced E-selectin immunofluorescence imaging, at 2 µM; inhibition: stronger effect = higher value; nuclei count: measured here: cell number, toxicity
[3] = DUSP6 inhibitors restoring Erk phosphorylation by chemical complementation, primary imaging in DUSP6-transfected HeLa (AID 609;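 active = compounds giving at least 50% inhibition in the cell-based MKP-3 phosphatase rescue imaging test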;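 for inhibition: phospho-Erk level distribution per well compared with pooled transfected vehicle control wells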); details: HeLa MKP-3 transfected, phospho-Erk imaging KS statistic, at 10 µM, cells stimulated with TPA for 15 min
[4] = target: Dual specificity protein phosphatase 6 (Homo sapiens) (UniProt Q16828); assay: as above; details: HeLa MKP-3 transfected, phospho-Erk imaging KS statistic; at 10 µM; stronger effect = higher value; cells stimulated with TPA for 15 min
Chain of Dual specificity protein phosphatase 6 (Homo sapiens) (Q16828 whole entry, looked up): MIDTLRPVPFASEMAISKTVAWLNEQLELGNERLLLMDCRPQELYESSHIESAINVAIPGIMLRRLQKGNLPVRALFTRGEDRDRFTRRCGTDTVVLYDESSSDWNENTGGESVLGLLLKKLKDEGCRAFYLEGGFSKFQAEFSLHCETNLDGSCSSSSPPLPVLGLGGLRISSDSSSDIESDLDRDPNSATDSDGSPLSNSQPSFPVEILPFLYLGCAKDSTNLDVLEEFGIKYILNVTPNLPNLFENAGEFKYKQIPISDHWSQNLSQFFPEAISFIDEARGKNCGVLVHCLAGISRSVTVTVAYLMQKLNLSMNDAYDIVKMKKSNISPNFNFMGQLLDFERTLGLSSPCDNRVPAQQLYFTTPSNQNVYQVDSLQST

[5] = target: Voltage-gated potassium channel subunit beta-2 (Rattus norvegicus) (UniProt P62483); assay: KvBeta enzyme negative modulators, primary screen, biochemical, NADPH fluorescence (AID 622;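 active = fluorescence slope higher than the sample average by over 3 SD, cut at about -0.22 in these data, passing the limit was not always enough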;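 note: slope of raw intensity against log time taken from 70 to 1610 s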); details: recombinant KvBeta, 4-cyanobenzaldehyde reduction, at 10 µM, stronger effect = higher value
Chain of Voltage-gated potassium channel subunit beta-2 (Rattus norvegicus) (P62483 whole entry, looked up): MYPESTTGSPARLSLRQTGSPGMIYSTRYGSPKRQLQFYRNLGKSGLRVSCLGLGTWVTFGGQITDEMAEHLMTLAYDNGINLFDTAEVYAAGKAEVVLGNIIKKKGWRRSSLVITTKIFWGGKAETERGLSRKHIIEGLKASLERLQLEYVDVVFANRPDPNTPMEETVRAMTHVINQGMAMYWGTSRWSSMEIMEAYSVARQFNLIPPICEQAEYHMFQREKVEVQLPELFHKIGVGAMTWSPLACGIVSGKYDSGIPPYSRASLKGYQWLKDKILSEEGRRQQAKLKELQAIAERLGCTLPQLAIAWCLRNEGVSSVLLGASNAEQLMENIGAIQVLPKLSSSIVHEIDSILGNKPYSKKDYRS

[6] = target: Voltage-gated potassium channel subunit beta-2 (Rattus norvegicus) (UniProt P62483); assay: KvBeta positive modulators, primary screen, biochemical, NADPH fluorescence (AID 623;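 active = NADPH fluorescence slope more negative than the mean of all samples by about 3 SD, 99.7% confidence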;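 note: fluorescence intensity change per second fitted from 20 to 320 s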); details: Recombinant KvBeta, NADPH fluorescence decrease slope, 10 min; at 10 µM; stronger effect = lower value
[7] = target: Alpha-2C adrenergic receptor (Homo sapiens) (UniProt P18825); assay: modulators of alpha2C/GIRK thallium flux, primary screen, cell-based, HEK293 alpha2C/GIRK1/2 (AID 624;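 active = fluorescence slope after compound addition differing from the mean of all screened samples at 99.7% confidence, in either direction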;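 note: slope of fluorescence ratio to pre-addition baseline per second over 15 to 24 s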); details: thallium flux BTC fluorescence, at 10 µM, actives lie on both sides
Chain of Alpha-2C adrenergic receptor (Homo sapiens) (P18825 whole entry, looked up): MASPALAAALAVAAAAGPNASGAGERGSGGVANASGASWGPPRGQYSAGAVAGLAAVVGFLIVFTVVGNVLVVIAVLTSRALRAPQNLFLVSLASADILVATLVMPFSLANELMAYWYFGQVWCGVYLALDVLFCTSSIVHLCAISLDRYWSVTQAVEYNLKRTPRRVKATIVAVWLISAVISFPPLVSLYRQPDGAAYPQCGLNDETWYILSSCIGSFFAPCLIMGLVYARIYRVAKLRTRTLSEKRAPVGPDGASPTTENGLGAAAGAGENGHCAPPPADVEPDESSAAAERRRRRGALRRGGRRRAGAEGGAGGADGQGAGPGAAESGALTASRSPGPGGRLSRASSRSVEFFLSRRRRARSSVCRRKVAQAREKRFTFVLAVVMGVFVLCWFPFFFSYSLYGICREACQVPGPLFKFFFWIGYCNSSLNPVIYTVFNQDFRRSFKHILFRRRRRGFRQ

[8] = inhibitors of larval lipid processing in zebrafish, primary screen, whole organism, PED6 fluorescence, gall bladder and intestine (AID 686;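 active = a full or partial loss of lipid-probe fluorescence in the fish gall bladder, intestine or both, judged by eye; inactive = no fluorescence loss, or compound toxic to the fish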;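 note: larvae 5 to 7 days old with five fish per well; signal comes from phospholipase A2 cleavage of quenched PED6 carried via bile; overnight exposure to compound and PED6 before scoring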); details: Zebrafish larvae PED6 lipid processing, fluorescence scoring; screened at 20 µM (by protocol)
[9] = inhibitors of Chlamydomonas gravitaxis, primary screen, whole organism, Chlamydomonas reinhardtii, WT vs cilia-less mutant, absorbance, 96-well (AID 463189); details: OD600 absorbance, 2 days, at 10 µM, stronger effect = higher value;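 note: 0% = wild type cc124 cells in DMSO and 100% = ciliumless bld1 mutant cells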
[10] = inhibitors of Sendai virus-induced IRF3 signaling, primary screen, TLR/RLR signaling modifier project, cell-based, Sendai virus stimulus, luciferase, 10K MLSCN set (AID 602276;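 active = inhibition at or above 50% at 10 µM; inactive = inhibition below 50%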;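 note: firefly luciferase from ISG56 promoter only with Renilla not read in this screen; 0% = Sendai virus plus DMSO and 100% = medium plus DMSO without virus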); details: HEK293 RL24 IRF3 luciferase reporter, at 10 µM, stronger effect = higher value
[11] = inhibitors of poly I:C-induced TLR3 signaling, primary screen, cell-based, poly I:C stimulus, luciferase, 10K MLSCN set (AID 602277;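 active = inhibition of the reporter signal at or above 50%; inactive = inhibition below 50%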); details: HEK293-TLR3 RL24 IRF3 luciferase reporter, at 10 µM, stronger effect = higher value
[12] = target: Muscarinic acetylcholine receptor M4 (Homo sapiens) (UniProt P08173); assay: compounds altering M4/GIRK thallium flux, either direction, primary screen, M4 allosteric agonist project, cell-based, HEK293 M4/GIRK, BTC-AM (AID 625;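 active = fluorescence slope after compound addition differing from the mean of all tested samples at 99.7% confidence, mostly higher but some lower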;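 note: thallium influx through GIRK channels coupled to M4 in HEK293 cells with BTC-AM dye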); details: at 10 µM, actives lie on both sides
Chain of Muscarinic acetylcholine receptor M4 (Homo sapiens) (P08173 whole entry, looked up): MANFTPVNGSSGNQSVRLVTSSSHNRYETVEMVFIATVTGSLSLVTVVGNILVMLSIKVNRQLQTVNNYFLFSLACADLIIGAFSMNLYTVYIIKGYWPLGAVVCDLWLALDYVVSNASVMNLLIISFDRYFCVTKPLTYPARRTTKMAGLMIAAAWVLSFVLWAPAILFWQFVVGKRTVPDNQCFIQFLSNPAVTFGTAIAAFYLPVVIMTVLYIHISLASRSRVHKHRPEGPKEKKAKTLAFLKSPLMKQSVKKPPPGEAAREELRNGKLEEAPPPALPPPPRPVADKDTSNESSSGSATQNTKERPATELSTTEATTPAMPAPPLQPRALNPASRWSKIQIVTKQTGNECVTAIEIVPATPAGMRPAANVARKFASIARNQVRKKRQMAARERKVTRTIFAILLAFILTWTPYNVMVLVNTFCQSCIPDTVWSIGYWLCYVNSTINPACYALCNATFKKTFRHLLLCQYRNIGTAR

[13] = measured here: cell density z-score
[14] = measured here: nuclear c-Myc green intensity z-score
[15] = measured here: nuclear pErk red intensity z-score, stronger effect = higher value

SMILES | inhibition of aggregation [1] | nuclei count [1] | inhibition [2] | nuclei count [2] | z-score [3, 13] | z-score [3, 14] | z-score [3, 15] | inhibition [4] | fluorescence slope [5] | NADPH fluorescence slope [6] | slope [7] | outcome [8] | inhibition [9] | inhibition [10] | inhibition [11] | fluorescence slope [12]
CC(=O)Nc1c(I)c(NC(C)=O)c(I)c(C(=O)O)c1I | 21.1% (inactive) | 102% | -43.7% (inactive) | 126% | 0.431 | 0.292 | -0.145 | 11.3% (inactive) | -0.491 (inactive) | -2.1e-05 (inactive) | 0.00549 (inactive) | inactive | 0.515% (inactive) | -2.38% (inactive) | 5.34% (inactive) | –
CN(C)CCCC1(c2ccc(F)cc2)OCc2cc(C#N)ccc21 (stereo not given) | -40.9% (inactive) | 103% | -57.3% (inactive) | 141% | -1.47 | -1.41 | 2.05 | -9.66% (inactive) | -0.453 (inactive) | 1.8e-06 (inactive) | 0.00413 (inactive) | inactive | 8.33% (inactive) and 1.25% (inactive) | 1.82% (inactive) | 18.9% (inactive) | –
Cn1c(=O)c2c(ncn2CC(O)CO)n(C)c1=O (stereo not given) | 15% (inactive) | 90% | -81.8% (inactive) | 127% | 0.192 | -0.712 | 0.659 | 3.59% (inactive) | -0.438 (inactive) | 4.1e-05 (inactive) | 0.00483 (inactive) | inactive | 8.88% (inactive) | 12.6% (inactive) | 29.1% (inactive) | –
CNCCC(Oc1ccc(C(F)(F)F)cc1)c1ccccc1 (stereo not given) | 10.2% (inactive) | 100% | -36.9% (inactive) | 127% | -0.242 | 0.755 | 0.581 | 12.4% (inactive) | -0.447 (inactive) | -4.5e-05 (inactive) | 0.00359 (inactive) | inactive | 1.27% (inactive) and 34.8% (inactive) | 21% (inactive) | 34.3% (inactive) | –
CN(C)CCCN1c2ccccc2Sc2ccccc21 | 3.5% (inactive) | 100% | 3.6% (inactive) | 110% | 0.654 | 0.845 | -0.156 | 11.3% (inactive) | -0.511 (inactive) | -7e-05 (inactive) | 0.00267 (inactive) | inactive | 8.93% (inactive) and 48% (inactive) | 6.01% (inactive) | 34.6% (inactive) | –
O=c1[nH]c2ccccc2n1CCCN1CCN(C(c2ccccc2)c2ccccc2)CC1 | 0% (inactive) | 107% | -139% (inactive) | 123% | -0.406 | -0.951 | 1.42 | 1.48% (inactive) | -0.492 (inactive) | 1.6e-07 (inactive) | 0.00471 (inactive) | inactive | 0.779% (inactive) and 19.8% (inactive) | 18.3% (inactive) | 35.4% (inactive) | –
CC1(C)O[C@@H]2C[C@H]3[C@@H]4C[C@H](F)C5=CC(=O)C=C[C@]5(C)[C@@]4(F)[C@@H](O)C[C@]3(C)[C@]2(C(=O)CO)O1 | -15.7% (inactive) | 58% | -6.4% (inactive) | 102% | 1.28 | -0.179 | -0.732 | 27.1% (inactive) | -0.489 (inactive) | 1.8e-05 (inactive) | 0.00523 (inactive) | inactive | -10.3% (inactive) | 5.68% (inactive) | 56.9% (active) | –
COc1cc2nc(N3CCN(C(=O)C4COc5ccccc5O4)CC3)nc(N)c2cc1OC (stereo not given) | -4.2% (inactive) | 100% | -103% (inactive) | 123% | 0.0825 | -0.753 | -0.892 | -0.493% (inactive) | -0.435 (inactive) | -3.3e-05 (inactive) | 0.00431 (inactive) | inactive | -6.99% (inactive) and 1.78% (inactive) | 5.11% (inactive) | 24.7% (inactive) | –
c1ccc2c(c1)CCCC2C1=NCCN1 (stereo not given) | -2.2% (inactive) | 106% | -52.5% (inactive) | 112% | -1.5 | 0.768 | 0.367 | 5.79% (inactive) | -0.464 (inactive) | -5e-05 (inactive) | 0.00529 (inactive) | inactive | 8.79% (inactive) and 22.7% (inactive) | 12.1% (inactive) | 48.1% (inactive) | –
CC1(C)O[C@@H]2C[C@H]3[C@@H]4CCC5=CC(=O)C=C[C@]5(C)[C@@]4(F)[C@@H](O)C[C@]3(C)[C@]2(C(=O)CO)O1 | -6.5% (inactive) | 62.6% | -115% (inactive) | 116% | 0.696 | -0.511 | -0.313 | -2.46% (inactive) | -0.515 (inactive) | -2.4e-05 (inactive) | 0.00512 (inactive) | inactive | -13.3% (inactive) | -3.36% (inactive) | 10.8% (inactive) | –
COc1ccc([C@@H]2Sc3ccccc3N(CCN(C)C)C(=O)[C@@H]2OC(C)=O)cc1 | – | – | -27.1% (inactive) | 104% | 0.794 | -1.47 | 0.473 | -4.44% (inactive) | -0.507 (inactive) | -7.4e-05 (inactive) | 0.00609 (inactive) | inactive | 4.06% (inactive) and -15.6% (inactive) | 16.3% (inactive) | 35.5% (inactive) | –
O=C(NCC1CCCCN1)c1cc(OCC(F)(F)F)ccc1OCC(F)(F)F (stereo not given) | – | – | -29.3% (inactive) | 107% | 0.584 | 0.032 | 0.103 | 15.3% (inactive) | -0.495 (inactive) | -5.3e-05 (inactive) | 0.00342 (inactive) | inactive | -10.1% (inactive) and -10.2% (inactive) | -8.5% (inactive) | 50.6% (active) | –
CC(C)CCOc1ccc(Cl)cc1CN1CCOCC1 | – | – | -12.9% (inactive) | 146% | -1.08 | -0.136 | -0.739 | -3.98% (inactive) | -0.378 (inactive) | -7.1e-06 (inactive) | – | inactive; toxic | 106% (active) | – | – | 0.00465 (inactive)
COc1ccc(-c2coc3cc(O)cc(O)c3c2=O)cc1 | 9.1% (inactive) | 116% | – | – | -0.996 | 0.921 | 0.72 | 10.2% (inactive) | -0.544 (inactive) | -4.1e-06 (inactive) | 0.00576 (inactive) | inactive | -12.4% (inactive) | -90.2% (inactive) | -200% (inactive) | –
COc1ccc(OCC(=O)OCCN(C)C)cc1 | – | – | -159% (inactive) | 170% | -1.95 | -1.2 | -0.272 | -10.6% (inactive) | -0.383 (inactive) | -2.2e-05 (inactive) | 0.00493 (inactive) | inactive | 6.76% (inactive) | – | – | –
Cc1ccc(N2CN=c3s/c(=C\c4cccnc4)c(=O)n3C2)cc1 | – | – | -18.9% (inactive) | 87.4% | -0.873 | 0.442 | 0.633 | 1.75% (inactive) | -0.483 (inactive) | -4.2e-05 (inactive) | – | inactive | 36.5% (inactive) | – | – | 0.00552 (inactive)
CCn1cc(/C=N/O)c(C)n1 | – | – | -98.3% (inactive) | 153% | 1.83 | -0.528 | -0.0353 | 13.2% (inactive) | -0.345 (inactive) | -3.9e-05 (inactive) | – | inactive | 17.2% (inactive) | – | – | 0.00667 (inactive)
COc1ccc(CSc2nnc(C)n2N)cc1Br | – | – | -82.3% (inactive) | 182% | 1.41 | -2.02 | 0.078 | 13.2% (inactive) | -0.395 (inactive) | -5.4e-05 (inactive) | – | inactive | 5.58% (inactive) | – | – | 0.00742 (inactive)
COc1ccc(OC)c(N=C(C)C2=C(O)COC2=O)c1 | – | – | -20.1% (inactive) | 104% | -1.31 | 0.523 | 0.389 | -0.159% (inactive) | -0.404 (inactive) | 6.7e-06 (inactive) | – | inactive; toxic | -11.6% (inactive) | – | – | 0.00554 (inactive)
CC1(C)CC(=O)C=C(NCCO)C1 | – | – | -18.5% (inactive) | 146% | 1.01 | -0.173 | -0.675 | 20.8% (inactive) | -0.395 (inactive) | -5.8e-05 (inactive) | – | inactive | 40.3% (inactive) | – | – | 0.00557 (inactive)
CN1CCN(C2=Nc3cc(Cl)ccc3Nc3ccccc32)CC1 | – | – | -176% (inactive) | 132% | -0.235 | 0.0948 | 0.322 | -0.493% (inactive) | -0.457 (inactive) | -6.9e-05 (inactive) | – | inactive | -2.62% (inactive) and 13.2% (inactive) | 2.76% (inactive) | 60.3% (active) | 0.00391 (inactive)
COc1ccc(Cn2ccnc2)cc1Br | – | – | -47% (inactive) | 141% | -0.527 | 1.89 | -0.19 | 18.9% (inactive) | -0.302 (inactive) | 1.1e-06 (inactive) | – | inactive | 109% (active) | – | – | 0.00733 (inactive)
C1CNCCNCCCNCCNC1 | 19.7% (inactive) | 100% | – | – | – | – | – | – | -0.454 (inactive) | -6.6e-05 (inactive) | – | inactive | -15.9% (inactive) | – | – | –
Cc1cccc(OCC(=O)NCC(=O)n2nc(C)cc2C)c1 | – | – | -106% (inactive) | 146% | -0.336 | 0.0922 | 0.78 | -7.79% (inactive) | -0.413 (inactive) | -9.5e-06 (inactive) | – | inactive | 16.2% (inactive) | – | – | 0.00436 (inactive)
NC(N)=Nc1nc(CSCC/C(N)=N/S(N)(=O)=O)cs1 | 0.8% (inactive) | 101% | -48.3% (inactive) | 116% | -1.28 | 1.78 | -1.37 | 16.8% (inactive) | – | – | 0.00523 (inactive) | inactive | 2.23% (inactive) and -8.71% (inactive) | 13.5% (inactive) | 42.5% (inactive) | –

From PubChem BioAssay
